Some test systems named below: SR leukemia; RPMI-8226 leukemia; OVCAR-8 ovarian; OVCAR-5 ovarian; OVCAR-4 ovarian; SK-OV-3 ovarian; IGROV1 ovarian; OVCAR-3 ovarian; HS 578T breast; NCI/ADR-RES ovarian.
Assay in all cases: NCI-60 one-dose screen, 48 h (100 = growth as untreated, 0 = no growth, -100 = all killed)
Common to all, as to conditions: 10 µM unless noted

About 83,000 compounds went through this panel and 20% of them were active in at least one assay; those are over-represented in the sample as a whole.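 48-hour exposure, single concentration, 96-well plates; percent growth endpoint where 0 means no net growth. Active: below 10.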 Unmarked numbers belong to inactive results. Calls of active or inactive are those of the source.

Consider `CC1(C)c2[nH]c3ccccc3c2C[C@]2(C)[C@H]3C(=O)C=C4[C@@H]5C[C@@](C)(C(N)=O)CC[C@]5(C)CC[C@@]4(C)[C@]3(C)CC[C@@H]12`, for which the growth was 45.8% in the test on SR leukemia; 42.3% in the test on RPMI-8226 leukemia; 75.1% in the test with OVCAR-8 ovarian; 93.3% with OVCAR-5 ovarian; 54.4% in the test on OVCAR-4 ovarian; 71.3% in the test with SK-OV-3 ovarian. Also, the growth in the test on IGROV1 ovarian is 84.4%; with OVCAR-3 ovarian, 69.9%; in the test on HS 578T breast, 71.4%; with NCI/ADR-RES ovarian, 71.2%.
As for `O=C(Cn1c(C(=O)c2ccccc2)nc2ccccc21)c1ccc(F)cc1`, the growth was 25.4% in the test on SR leukemia; 28.7% in the test on RPMI-8226 leukemia; 79.7% with OVCAR-8 ovarian; 84.2% in the test on OVCAR-5 ovarian; 58.4% in the test on OVCAR-4 ovarian; 110% in the test with SK-OV-3 ovarian. Besides, the growth in the test with IGROV1 ovarian is 41.1%; in the test with OVCAR-3 ovarian, 67.2%; in the test with HS 578T breast it was 56.2%; with NCI/ADR-RES ovarian it was 16.1%.
As for `Nc1c(C(=O)Nc2ccnc3ccccc23)sc2nc3c(cc12)CN(Cc1ccccc1)CC3`, the growth with SR leukemia was 35.5%; in the test with RPMI-8226 leukemia it was 38.8%; in the test on OVCAR-8 ovarian, 69.5%; with OVCAR-5 ovarian, 94.1%; in the test with OVCAR-4 ovarian it was 78.6%; in the test on SK-OV-3 ovarian, 98.9%. Moreover, the growth is 86.4% in the test on IGROV1 ovarian, 85.1% with OVCAR-3 ovarian, 89.9% in the test on HS 578T breast and 69.2% in the test on NCI/ADR-RES ovarian.
For the compound `CCCCCCNC(=O)Oc1ccc(/C(=C(\C)c2ccccc2)c2ccc(OCCN3CCCCC3)cc2)cc1`, the growth with SR leukemia is -8.47% (active); in the test on RPMI-8226 leukemia it was 39.6%; in the test with OVCAR-8 ovarian, 76.6%; in the test on OVCAR-5 ovarian, 93.9%; with OVCAR-4 ovarian, 71%; in the test on SK-OV-3 ovarian, 71.8%. Also, the growth is 63.7% in the test with IGROV1 ovarian, 66.9% in the test with OVCAR-3 ovarian, 76.3% with HS 578T breast and 63.1% with NCI/ADR-RES ovarian.
Consider `Cc1ccccc1NS(=O)(=O)c1cccc(C(=O)Nc2ccc(Br)cc2)c1`, for which the growth was 45.2% [25 µM] with SR leukemia; 33.6% [25 µM] in the test on RPMI-8226 leukemia; 40.5% [25 µM] in the test on OVCAR-8 ovarian; 76.7% [25 µM] in the test on OVCAR-5 ovarian; 36.5% [25 µM] with OVCAR-4 ovarian; 46.3% [25 µM] in the test with SK-OV-3 ovarian. Besides, the growth in the test with IGROV1 ovarian was 40.5% [25 µM]; with OVCAR-3 ovarian, 47.3% [25 µM]; in the test on HS 578T breast it was 59.1% [25 µM]; in the test on NCI/ADR-RES ovarian it was 19.1% [25 µM].
As to `CCOC(=O)CC1CSC(N/N=C/c2ccc(-n3cccn3)cc2)=N1` (stereo not given), the growth was 98.3% with SR leukemia; 99.1% in the test with RPMI-8226 leukemia; 97.8% with OVCAR-8 ovarian; 115% in the test with OVCAR-5 ovarian; 109% in the test with OVCAR-4 ovarian; 111% in the test with SK-OV-3 ovarian. Moreover, the growth in the test on IGROV1 ovarian is 114%; in the test with OVCAR-3 ovarian it was 110%; in the test with HS 578T breast it was 97.8%; in the test with NCI/ADR-RES ovarian, 101%.
Regarding `C=C1C(=O)O[C@H]2[C@H]1CC/C(CNC(=O)/C=C/c1ccccc1)=C\CC[C@@]1(C)O[C@@H]21`, the growth with SR leukemia is 6.13% (active); in the test on RPMI-8226 leukemia, -10.5% (active); with OVCAR-8 ovarian, 5.85% (active); in the test on OVCAR-5 ovarian, -21.6% (active); in the test on OVCAR-4 ovarian it was 38.5%; in the test with SK-OV-3 ovarian, 109%. Besides, the growth with IGROV1 ovarian was -16.9% (active); in the test with OVCAR-3 ovarian it was -85.1% (active); in the test on HS 578T breast, 28.6%; in the test on NCI/ADR-RES ovarian, 69.1%.
With `NNC(=O)c1ccc(-n2nc(-c3ccccc3)c3ccccc32)cc1`, the growth with SR leukemia was 83.5%; in the test with RPMI-8226 leukemia, 86.4%; with OVCAR-8 ovarian, 77%; in the test on OVCAR-5 ovarian, 93.8%; in the test on OVCAR-4 ovarian, 23.9%; with SK-OV-3 ovarian, 98.9%. Also, the growth with IGROV1 ovarian was 73.7%; in the test with OVCAR-3 ovarian, 8.87% (active); with HS 578T breast, 73%; in the test on NCI/ADR-RES ovarian it was 91.5%.
Turning to `Cc1cc2nc3c4cc([N+](=O)[O-])ccc4n(CCN(C)C)c3nc2cc1C`, the growth is -16.7% (active) with SR leukemia; -36.4% (active) in the test on RPMI-8226 leukemia; 8.77% (active) in the test with OVCAR-8 ovarian; -8.87% (active) in the test on OVCAR-5 ovarian; 9.25% (active) in the test with OVCAR-4 ovarian; 8.97% (active) in the test with SK-OV-3 ovarian. The growth in the test with IGROV1 ovarian is -33.6% (active); in the test with OVCAR-3 ovarian it was -8.29% (active); in the test on HS 578T breast, 20.7%; in the test with NCI/ADR-RES ovarian, -13.4% (active).
As to `O=C(NCCNc1nccc(-c2c(-c3cccc(F)c3)nc3sccn23)n1)c1ccc(Cl)cc1`, the growth in the test with SR leukemia is 46.5%; in the test on RPMI-8226 leukemia it was 62.4%; in the test on OVCAR-8 ovarian it was 55.1%; in the test on OVCAR-5 ovarian, 88.3%; in the test with OVCAR-4 ovarian, 77.9%; with SK-OV-3 ovarian, 80.9%. Moreover, the growth in the test on IGROV1 ovarian was 22.5%; in the test on OVCAR-3 ovarian it was 75.7%; in the test with HS 578T breast it was 74.8%; with NCI/ADR-RES ovarian it was 74.3%.
Regarding `CN(C)c1ccc(C2C(C#N)=C(/N=C/c3ccccc3)Oc3c2ccc2ccccc32)cc1` (stereo not given), the growth was 17.7% in the test with SR leukemia; 70.6% in the test with RPMI-8226 leukemia; 89.6% in the test with OVCAR-8 ovarian; 99.5% in the test with OVCAR-5 ovarian; 97.4% in the test with OVCAR-4 ovarian; 66.8% in the test on SK-OV-3 ovarian. In addition, the growth with IGROV1 ovarian was 49.8%; with OVCAR-3 ovarian, 43.7%; in the test on HS 578T breast it was 66.7%; in the test with NCI/ADR-RES ovarian, 54.4%.
With `N#Cc1c(NC(=O)NCc2ccccc2)sc2c1CCCCC2`, the growth in the test on SR leukemia was 29.5%; in the test on RPMI-8226 leukemia, 14.8%; in the test on OVCAR-8 ovarian, 21.8%; in the test on OVCAR-5 ovarian, 43.5%; with OVCAR-4 ovarian, 43%; with SK-OV-3 ovarian, 25%. Moreover, the growth with IGROV1 ovarian is 27.2%; in the test on OVCAR-3 ovarian, -17.6% (active); in the test with HS 578T breast it was 9.89% (active); in the test with NCI/ADR-RES ovarian, 17.2%.
For `COc1ccc(/C=C/c2nc(Nc3cccc(NC(C)=O)c3)c3ccccc3n2)cc1`, the growth in the test on SR leukemia is 64.7%; with RPMI-8226 leukemia, 89.3%; with OVCAR-8 ovarian, 84.5%; in the test on OVCAR-5 ovarian, 86.8%; in the test on OVCAR-4 ovarian, 104%; in the test on SK-OV-3 ovarian, 99.5%. For the same compound, the growth in the test with IGROV1 ovarian is 99.7%; in the test on OVCAR-3 ovarian, 97.7%; in the test with HS 578T breast, 89.1%; in the test with NCI/ADR-RES ovarian, 90%.

The values above are taken from PubChem BioAssay (NCI).
